# Values joined by “and” are separate entries in the source; they are usually repeats but may differ in a detail not shown here. Equal entries are not always repeated. Inconclusive results are not listed. The source holds several records for some structures; these can differ, active in one and inactive in another. Active and inactive are the calls of the source. Rule for the calls: active = hit-call score of the fitted dose curve at least 0.9, where 1 is the maximum; inconclusive = response in the unintended direction; inactive = score below 0.9.
# Assays:
# [1] = target: human Thromboxane A2 Receptor (TXA2), TBXA2R (gene 6915) (UniProt P21731); assay: NVS_GPCR_hTXA2: NovaScreen (NVS) G Protein-Coupled Receptor Assay for human Thromboxane A2 Receptor (TXA2) (AID 2283282);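 note: actives reduce bound radioligand signal relative to DMSO baseline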
# Sequence of human Thromboxane A2 Receptor (TXA2), TBXA2R (gene 6915) (P21731 whole entry, looked up): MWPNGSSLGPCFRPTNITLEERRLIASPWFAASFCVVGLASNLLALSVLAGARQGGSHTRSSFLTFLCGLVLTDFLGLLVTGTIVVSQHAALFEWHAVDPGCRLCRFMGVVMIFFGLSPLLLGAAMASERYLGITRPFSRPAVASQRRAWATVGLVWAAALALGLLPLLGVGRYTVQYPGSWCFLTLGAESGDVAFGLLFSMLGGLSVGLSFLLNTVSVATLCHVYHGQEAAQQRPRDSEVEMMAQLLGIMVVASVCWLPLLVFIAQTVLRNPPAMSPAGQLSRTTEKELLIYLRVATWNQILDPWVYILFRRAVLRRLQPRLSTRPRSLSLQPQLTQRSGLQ
# Summary of the method: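 Cell-free radioligand binding on membrane protein from human platelets; radioligand displacement read by filter-based scintillation counting after 1 h. Primary screen in duplicate at 25 uM, actives then run in concentration series; loss of signal versus DMSO.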
# [2] = target: human Adrenergic, Alpha 2c Receptor (Adra2C), ADRA2C (gene 152) (UniProt P18825); assay: NVS_GPCR_hAdra2C: NovaScreen (NVS) G Protein-Coupled Receptor Assay for human Adrenergic, Alpha 2c Receptor (Adra2C) (AID 2283259)
# Sequence of human Adrenergic, Alpha 2c Receptor (Adra2C), ADRA2C (gene 152) (P18825 whole entry, looked up): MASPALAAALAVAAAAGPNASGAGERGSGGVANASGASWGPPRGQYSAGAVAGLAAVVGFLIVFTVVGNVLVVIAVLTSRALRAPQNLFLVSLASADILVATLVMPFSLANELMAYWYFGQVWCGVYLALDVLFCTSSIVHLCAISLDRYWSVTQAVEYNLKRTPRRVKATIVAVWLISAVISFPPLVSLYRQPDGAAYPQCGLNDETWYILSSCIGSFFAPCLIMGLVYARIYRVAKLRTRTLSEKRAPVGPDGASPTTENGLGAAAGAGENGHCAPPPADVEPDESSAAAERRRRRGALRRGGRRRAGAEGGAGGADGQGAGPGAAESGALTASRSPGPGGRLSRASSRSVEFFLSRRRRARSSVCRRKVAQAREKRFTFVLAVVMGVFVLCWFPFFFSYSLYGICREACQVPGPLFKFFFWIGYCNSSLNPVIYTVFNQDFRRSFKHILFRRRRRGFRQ
# Summary of the method: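 Radioligand binding on Sf9-expressed receptor membranes, 1 h after chemical dosing, filter-based scintillation read-out. Loss of binding fitted positively versus DMSO; primary duplicate screen at 25 uM, actives retested in concentration series.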
# [3] = target: D(1A) dopamine receptor (Homo sapiens) (UniProt P21728); assay: NVS_GPCR_hDRD1: NovaScreen (NVS) G Protein-Coupled Receptor Assay for human Dopamine Receptor D1 (DRD1) (AID 2283269)
# Sequence of D(1A) dopamine receptor (Homo sapiens) (P21728 whole entry, looked up): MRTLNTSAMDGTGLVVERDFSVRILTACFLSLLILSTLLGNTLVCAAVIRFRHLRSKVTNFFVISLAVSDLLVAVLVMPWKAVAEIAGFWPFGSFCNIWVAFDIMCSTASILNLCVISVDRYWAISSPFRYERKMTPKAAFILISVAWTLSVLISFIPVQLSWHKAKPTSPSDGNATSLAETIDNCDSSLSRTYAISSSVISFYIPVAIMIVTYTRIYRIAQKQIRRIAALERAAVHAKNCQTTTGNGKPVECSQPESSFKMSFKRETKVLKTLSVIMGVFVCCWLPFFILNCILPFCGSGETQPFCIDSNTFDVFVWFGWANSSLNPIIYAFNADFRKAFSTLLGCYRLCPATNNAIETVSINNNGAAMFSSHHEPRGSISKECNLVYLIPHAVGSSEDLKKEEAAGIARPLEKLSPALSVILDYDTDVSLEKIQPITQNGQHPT
# Summary of the method: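 HEK293-derived receptor preparation; radioligand competitive displacement; 1 h; filtration + scintillation counting. DMSO = negative control/baseline. Primary: 25 uM, duplicate; secondary: concentration–response for actives.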
# [4] = target: human Dopamine Receptor D4.4 (DRD4.4), DRD4 (gene 1815) (UniProt P21917); assay: NVS_GPCR_hDRD4.4: NovaScreen (NVS) G Protein-Coupled Receptor Assay for human Dopamine Receptor D4.4 (DRD4.4) (AID 2283264)
# Sequence of human Dopamine Receptor D4.4 (DRD4.4), DRD4 (gene 1815) (P21917 whole entry, looked up): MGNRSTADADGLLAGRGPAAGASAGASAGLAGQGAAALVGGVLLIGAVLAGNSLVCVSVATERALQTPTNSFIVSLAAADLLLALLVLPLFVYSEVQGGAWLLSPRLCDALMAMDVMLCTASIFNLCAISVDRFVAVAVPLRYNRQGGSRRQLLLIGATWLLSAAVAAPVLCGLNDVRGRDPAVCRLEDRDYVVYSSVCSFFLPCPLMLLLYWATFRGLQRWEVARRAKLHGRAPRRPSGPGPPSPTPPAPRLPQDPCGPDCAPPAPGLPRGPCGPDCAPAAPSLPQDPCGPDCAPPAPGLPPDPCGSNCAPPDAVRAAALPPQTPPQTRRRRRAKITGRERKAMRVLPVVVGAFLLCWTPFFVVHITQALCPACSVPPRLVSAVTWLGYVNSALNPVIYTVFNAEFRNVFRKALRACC
# Summary of the method: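 Radioligand displacement on human DRD4.4 from CHO-derived membranes, 1 hour incubation, bound counts read by filtration and scintillation. Primary screen in duplicate at 25 uM; actives followed up in concentration series.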
# [5] = target: human Histamine 1 Receptor (H1), HRH1 (gene 3269) (UniProt P35367); assay: NVS_GPCR_hH1: NovaScreen (NVS) G Protein-Coupled Receptor Assay for human Histamine 1 Receptor (H1) (AID 2283268)
# Summary of the method: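 Cell-free radioligand displacement at human H1 receptor, 1 h, filter scintillation counting; primary screen 25 uM in duplicate, hits in concentration series; loss of binding fitted vs DMSO.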
# [6] = target: human Opioid Receptor Delta 1 (Opiate D1), OPRD1 (gene 4985) (UniProt P41143); assay: NVS_GPCR_hOpiate_D1: NovaScreen (NVS) G Protein-Coupled Receptor Assay for human Opioid Receptor Delta 1 (Opiate D1) (AID 2283280)
# Sequence of human Opioid Receptor Delta 1 (Opiate D1), OPRD1 (gene 4985) (P41143 whole entry, looked up): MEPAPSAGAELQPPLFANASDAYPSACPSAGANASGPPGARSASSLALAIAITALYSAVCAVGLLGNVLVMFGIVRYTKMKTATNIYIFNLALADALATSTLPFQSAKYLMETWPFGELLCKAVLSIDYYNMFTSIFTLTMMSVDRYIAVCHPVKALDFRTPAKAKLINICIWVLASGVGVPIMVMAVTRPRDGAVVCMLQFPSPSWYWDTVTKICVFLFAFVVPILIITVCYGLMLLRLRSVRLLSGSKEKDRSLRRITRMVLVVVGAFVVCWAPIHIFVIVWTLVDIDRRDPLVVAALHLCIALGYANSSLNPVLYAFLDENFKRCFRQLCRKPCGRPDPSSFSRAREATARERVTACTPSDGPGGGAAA
# Summary of the method: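 Radioligand displacement on membranes from CHO cells expressing the receptor, read by filter scintillation counting 1 h after dosing. Duplicate single-point screen at 25 uM, then concentration series for actives; loss of signal versus DMSO.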
# [7] = target: human Purinergic Receptor P2Y, P2RY1 (gene 5028) (UniProt P47900); assay: NVS_GPCR_hPY2: NovaScreen (NVS) G Protein-Coupled Receptor Assay for human Purinergic Receptor P2Y (AID 2283281)
# Sequence of human Purinergic Receptor P2Y, P2RY1 (gene 5028) (P47900 whole entry, looked up): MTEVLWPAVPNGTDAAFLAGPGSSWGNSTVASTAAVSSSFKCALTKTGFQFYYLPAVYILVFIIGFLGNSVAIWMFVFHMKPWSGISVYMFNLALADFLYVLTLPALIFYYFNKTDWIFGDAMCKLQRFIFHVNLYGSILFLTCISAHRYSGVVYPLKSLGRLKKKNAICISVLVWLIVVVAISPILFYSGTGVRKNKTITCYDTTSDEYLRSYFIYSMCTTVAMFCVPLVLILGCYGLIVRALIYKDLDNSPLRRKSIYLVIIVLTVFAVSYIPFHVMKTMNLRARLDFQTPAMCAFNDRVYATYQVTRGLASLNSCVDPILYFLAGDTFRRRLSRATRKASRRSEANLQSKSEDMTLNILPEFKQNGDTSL
# Summary of the method: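 Cell-free radioligand binding using U937-derived protein, 1 h after dosing, filter-based scintillation counting. Screened in duplicate at 25 uM; actives rerun as concentration-response up to 50 uM; loss of signal versus DMSO.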
# [8] = target: human Adrenergic, Beta 3 Receptor (Adrb3), ADRB3 (gene 155) (UniProt P13945); assay: NVS_GPCR_hAdrb3: NovaScreen (NVS) G Protein-Coupled Receptor Assay for human Adrenergic, Beta 3 Receptor (Adrb3) (AID 2283262)
# Sequence of human Adrenergic, Beta 3 Receptor (Adrb3), ADRB3 (gene 155) (P13945 whole entry, looked up): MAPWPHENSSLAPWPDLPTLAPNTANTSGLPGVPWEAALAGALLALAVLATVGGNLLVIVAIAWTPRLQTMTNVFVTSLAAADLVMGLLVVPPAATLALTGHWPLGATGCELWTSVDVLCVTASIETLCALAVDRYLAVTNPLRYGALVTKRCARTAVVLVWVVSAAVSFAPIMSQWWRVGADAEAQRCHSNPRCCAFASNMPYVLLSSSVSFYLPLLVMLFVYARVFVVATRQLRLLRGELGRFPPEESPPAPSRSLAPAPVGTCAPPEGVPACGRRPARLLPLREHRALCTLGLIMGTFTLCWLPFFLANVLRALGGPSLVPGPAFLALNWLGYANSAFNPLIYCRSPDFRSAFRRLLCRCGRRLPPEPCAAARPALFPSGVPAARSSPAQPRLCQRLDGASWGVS
# Summary of the method: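 Membranes from SK-N-MC cells pretreated with isoproterenol and 8-bromo-cAMP were used in a radioligand competitive displacement binding assay. Binding was read by filter-based scintillation counting 1 hour after dosing. Primary screening was in duplicate at 25 uM, with concentration series in follow-up.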
# [9] = target: human Dopamine Receptor D2 (DRD2), DRD2 (gene 1813) (UniProt P14416); assay: NVS_GPCR_hDRD2s: NovaScreen (NVS) G Protein-Coupled Receptor Assay for human Dopamine Receptor D2 (DRD2) (AID 2283266)
# Summary of the method: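 Radioligand displacement used human DRD2 membranes extracted from CHO cells and was read by filter-based scintillation counting after 1.5 hours. Primary screening was in duplicate at 25 uM. Loss of signal versus DMSO was fitted, with concentration series in follow-up.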
# [10] = target: human Muscarinic, M4 Receptor, CHRM4 (gene 1132) (UniProt P08173); assay: NVS_GPCR_hM4: NovaScreen (NVS) G Protein-Coupled Receptor Assay for human Muscarinic, M4 Receptor (AID 2283274)
# Sequence of human Muscarinic, M4 Receptor, CHRM4 (gene 1132) (P08173 whole entry, looked up): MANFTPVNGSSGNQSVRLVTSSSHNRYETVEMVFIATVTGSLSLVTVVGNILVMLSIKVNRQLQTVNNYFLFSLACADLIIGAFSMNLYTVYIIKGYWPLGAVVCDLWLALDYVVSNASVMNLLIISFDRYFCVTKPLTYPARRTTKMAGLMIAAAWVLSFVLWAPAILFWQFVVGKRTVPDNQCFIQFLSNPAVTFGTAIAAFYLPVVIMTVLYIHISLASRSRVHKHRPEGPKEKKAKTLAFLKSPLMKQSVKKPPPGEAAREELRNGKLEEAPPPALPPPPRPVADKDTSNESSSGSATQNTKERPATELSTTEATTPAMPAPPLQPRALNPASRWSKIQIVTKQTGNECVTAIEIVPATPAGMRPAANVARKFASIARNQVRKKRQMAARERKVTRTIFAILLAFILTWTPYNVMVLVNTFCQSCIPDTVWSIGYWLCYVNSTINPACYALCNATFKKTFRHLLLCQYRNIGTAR
# Summary of the method: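 Cell-free radioligand displacement using CHO-derived human M4 receptor protein, 1 h after dosing; bound radioactivity by filtration and scintillation counting. Primary screen single 25 uM duplicate, actives followed in concentration series.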
# [11] = target: Muscarinic acetylcholine receptor M5 (Homo sapiens) (UniProt P08912); assay: NVS_GPCR_hM5: NovaScreen (NVS) G Protein-Coupled Receptor Assay for human Muscarinic, M5 Receptor (AID 2283275)
# Sequence of Muscarinic acetylcholine receptor M5 (Homo sapiens) (P08912 whole entry, looked up): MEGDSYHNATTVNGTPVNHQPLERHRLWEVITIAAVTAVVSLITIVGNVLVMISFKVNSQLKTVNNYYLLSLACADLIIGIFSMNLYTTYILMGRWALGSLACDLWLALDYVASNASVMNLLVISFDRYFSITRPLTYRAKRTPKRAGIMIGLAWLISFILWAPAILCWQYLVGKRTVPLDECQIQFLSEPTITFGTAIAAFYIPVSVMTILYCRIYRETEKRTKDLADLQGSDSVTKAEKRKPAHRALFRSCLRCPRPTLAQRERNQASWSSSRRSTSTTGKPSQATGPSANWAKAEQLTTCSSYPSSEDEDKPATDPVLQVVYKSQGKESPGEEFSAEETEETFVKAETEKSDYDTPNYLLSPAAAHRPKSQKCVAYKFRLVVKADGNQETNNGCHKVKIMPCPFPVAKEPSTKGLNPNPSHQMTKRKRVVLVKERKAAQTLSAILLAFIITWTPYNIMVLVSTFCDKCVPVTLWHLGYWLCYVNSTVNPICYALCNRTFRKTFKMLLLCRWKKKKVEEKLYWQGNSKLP
# Summary of the method: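 Radioligand displacement on CHO-derived membrane preparations, 1 h, filter-based scintillation counting. Single-concentration duplicate screen at 25 uM; hits (e.g. 30% inhibition) retested in singleton concentration-response up to 50 uM. Loss of binding fitted versus DMSO.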
# [12] = target: human Neurokinin, NK2 Receptor, TACR2 (gene 6865) (UniProt P21452); assay: NVS_GPCR_hNK2: NovaScreen (NVS) G Protein-Coupled Receptor Assay for human Neurokinin, NK2 Receptor (AID 2283278);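 note: actives reduce bound radioligand signal relative to DMSO baseline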
# Sequence of human Neurokinin, NK2 Receptor, TACR2 (gene 6865) (P21452 whole entry, looked up): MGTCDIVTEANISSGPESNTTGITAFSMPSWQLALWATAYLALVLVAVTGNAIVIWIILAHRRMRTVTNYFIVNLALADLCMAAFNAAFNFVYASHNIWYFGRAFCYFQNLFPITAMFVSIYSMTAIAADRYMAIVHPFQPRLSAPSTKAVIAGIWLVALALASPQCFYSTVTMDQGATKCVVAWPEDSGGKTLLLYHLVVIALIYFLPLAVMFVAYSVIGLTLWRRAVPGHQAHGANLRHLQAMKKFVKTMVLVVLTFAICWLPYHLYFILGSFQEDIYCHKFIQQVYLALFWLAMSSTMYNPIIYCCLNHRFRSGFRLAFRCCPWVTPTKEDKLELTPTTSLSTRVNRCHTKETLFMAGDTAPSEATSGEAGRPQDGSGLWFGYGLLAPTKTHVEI
# Summary of the method: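 Filter-based scintillation counting measured radioligand bound to receptor extracted from CHO cells, 4 hours after compound addition. Chemicals screened first at 25 uM in duplicate, with actives retested in concentration series relative to DMSO.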
# [13] = target: human Endothelin Receptor Type A (ETA), EDNRA (gene 1909) (UniProt P25101); assay: NVS_GPCR_hETA: NovaScreen (NVS) G Protein-Coupled Receptor Assay for human Endothelin Receptor Type A (ETA) (AID 2283265)
# Summary of the method: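 Cell-free radioligand displacement using SH-SY5Y-derived protein, 3 h incubation, filter-based scintillation counting. Primary screen in duplicate at 25 uM; actives then run in concentration-response up to 50 uM; loss of binding fitted versus DMSO.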
# [14] = target: human Neurotensin Receptor (NTS), NTSR1 (gene 4923) (UniProt P30989); assay: NVS_GPCR_hNTS: NovaScreen (NVS) G Protein-Coupled Receptor Assay for human Neurotensin Receptor (NTS) (AID 2283279)
# Summary of the method: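 Radioligand displacement on human NTSR1 protein from CHO cells, cell-free, 1 h, filter-based scintillation counting. Primary screen at 25 uM in duplicate; hits rerun in concentration-response up to 50 uM.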
# [15] = target: human Adrenergic, Beta 1 Receptor (Adrb1), ADRB1 (gene 153) (UniProt P08588); assay: NVS_GPCR_hAdrb1: NovaScreen (NVS) G Protein-Coupled Receptor Assay for human Adrenergic, Beta 1 Receptor (Adrb1) (AID 2283258)
# Summary of the method: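 Cell-free radioligand displacement on receptor from human neuroepithelioma cells; 2 h after dosing, filter-based scintillation counting. Primary screen in duplicate at 25 uM, actives retested in concentration series; loss of signal vs DMSO baseline.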
# [16] = target: Beta-2 adrenergic receptor (Homo sapiens) (UniProt P07550); assay: NVS_GPCR_hAdrb2: NovaScreen (NVS) G Protein-Coupled Receptor Assay for human Adrenergic, Beta 2 Receptor (Adrb2) (AID 2283261)
# Summary of the method: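 Filter-based radioligand binding using receptor prepared from CHO cells, 1 h incubation, scintillation counting. Primary screen in duplicate at 25 uM, actives retested in concentration series; loss of binding relative to DMSO.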
# [17] = target: human Leukotriene B4 Receptor 1 (LTB4-BLT1), LTB4R (gene 1241) (UniProt Q15722); assay: NVS_GPCR_hLTB4_BLT1: NovaScreen (NVS) G Protein-Coupled Receptor Assay for human Leukotriene B4 Receptor 1 (LTB4-BLT1) (AID 2283271)
# Summary of the method: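 Radioligand displacement binding on receptor extracted from human neutrophils, cell-free, 1 h after dosing; filter-based scintillation counting. Primary screen in duplicate at 25 uM, actives retested in concentration-response up to 50 uM; loss of signal versus DMSO.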
# [18] = target: human Orphanin, Opioid Related Nociceptin Receptor 1 (ORL1), OPRL1 (gene 4987) (UniProt P41146); assay: NVS_GPCR_hORL1: NovaScreen (NVS) G Protein-Coupled Receptor Assay for human Orphanin, Opioid Related Nociceptin Receptor 1 (ORL1) (AID 2283283)
# Summary of the method: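 Filter-based radioligand displacement with receptor extracted from HEK293 cells, read 1 hour after dosing by scintillation counting. Duplicate single-point screen at 25 uM; qualifying chemicals then run in concentration-response to 50 uM, analysed relative to DMSO.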
# [19] = target: Muscarinic acetylcholine receptor M1 (Homo sapiens) (UniProt P11229); assay: NVS_GPCR_hM1: NovaScreen (NVS) G Protein-Coupled Receptor Assay for human Muscarinic, M1 Receptor (AID 2283270)
# Summary of the method: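 Cell-free radioligand displacement using membrane protein extracted from CHO cells, read by filter-based scintillation counting 1 h after dosing. Loss of bound signal fitted versus DMSO; primary screen single concentration 25 uM in duplicate, actives followed by concentration series.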
# [20] = target: Muscarinic acetylcholine receptor M2 (Homo sapiens) (UniProt P08172); assay: NVS_GPCR_hM2: NovaScreen (NVS) G Protein-Coupled Receptor Assay for human Muscarinic, M2 Receptor (AID 2283273)
# Sequence of Muscarinic acetylcholine receptor M2 (Homo sapiens) (P08172 whole entry, looked up): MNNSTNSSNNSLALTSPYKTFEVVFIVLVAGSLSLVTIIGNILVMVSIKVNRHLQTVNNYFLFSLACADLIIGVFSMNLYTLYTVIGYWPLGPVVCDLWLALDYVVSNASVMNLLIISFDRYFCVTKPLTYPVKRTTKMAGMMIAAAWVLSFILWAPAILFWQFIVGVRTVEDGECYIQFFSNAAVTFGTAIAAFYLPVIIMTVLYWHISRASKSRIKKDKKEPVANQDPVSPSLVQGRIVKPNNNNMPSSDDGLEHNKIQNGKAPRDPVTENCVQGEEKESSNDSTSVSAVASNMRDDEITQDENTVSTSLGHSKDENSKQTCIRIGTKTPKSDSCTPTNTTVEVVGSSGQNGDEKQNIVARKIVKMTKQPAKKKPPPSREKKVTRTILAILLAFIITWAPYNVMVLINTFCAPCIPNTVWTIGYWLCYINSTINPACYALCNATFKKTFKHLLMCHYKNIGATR
# Summary of the method: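 CHO membrane prep, radioligand + test compound, 1 h; filtration, scintillation count. Screen 25 uM duplicate → conc. series for actives. Readout: decrease in binding vs DMSO control.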
compound,measurement,setting,value
CCCCCCCC(OC)OC,AC50,[1],0.0748 µM (active)
Cc1[nH]nc2c1N=C(c1ccccc1Cl)c1cc([N+](=O)[O-])ccc1N2,outcome,[2],inactive
C[C@]12CC[C@@H]3c4ccc(O)cc4CC[C@H]3[C@@H]1C[C@@H](O)[C@@H]2O,outcome,[1],inactive
O=C1c2ccc(O)c(O)c2C(=O)c2c(O)ccc(O)c21,outcome,[3],inactive
OCC(CO)(CBr)CBr,outcome,[1],inactive
COc1cc(OC)nc(NC(=O)NS(=O)(=O)Nc2ccccc2C(=O)N(C)C)n1,outcome,[3],inactive
CCOC(=O)CN[C@@H](C(=O)N1CC[C@H]1C(=O)NCc1ccc(/C(N)=N/O)cc1)C1CCCCC1,outcome,[3],inactive
CCCCCCCCCCCCOS(=O)(=O)O,AC50,[2],16.4 µM (active)
same,AC50,[4],25 µM (active)
same,outcome,[5],inactive
same,AC50,[3],37.6 µM (active)
same,AC50,[6],18.6 µM (active)
same,outcome,[7],inactive
same,AC50,[1],7.92 µM (active)
CN(Cc1cnc2nc(N)nc(N)c2n1)c1ccc(C(=O)N[C@@H](CCC(=O)O)C(=O)O)cc1,outcome,[2],inactive
same,outcome,[8],inactive
same,AC50,[9],22 µM (active)
same,AC50,[3],25 µM (active)
same,outcome,[10],inactive
same,outcome,[11],inactive
same,AC50,[12],2.6 µM (active)
same,AC50,[6],25 µM (active)
Clc1ccc(Nc2nnc(Cc3ccncc3)c3ccccc23)cc1,AC50,[3],16 µM (active)
same,AC50,[12],3.61 µM (active)
same,AC50,[1],0.417 µM (active)
CCCCc1oc2ccccc2c1C(=O)c1cc(I)c(OCCN(CC)CC)c(I)c1,AC50,[4],18.9 µM (active)
same,AC50,[13],0.59 µM (active)
same,AC50,[10],4.41 µM (active)
same,AC50,[11],4.86 µM (active)
same,AC50,[12],11.4 µM (active)
same,AC50,[14],7.41 µM (active)
N=C(N)c1ccc(OCCCCCOc2ccc(C(=N)N)cc2)cc1,AC50,[15],20.4 µM (active)
same,AC50,[2],7.57 µM (active)
same,AC50,[16],21.9 µM (active)
same,outcome,[9],inactive
same,AC50,[3],12.3 µM (active)
same,outcome,[17],inactive
same,AC50,[10],2.83 µM (active)
same,AC50,[11],8.19 µM (active)
same,outcome,[12],inactive
same,AC50,[6],8.49 µM (active)
same,AC50,[18],27.8 µM (active)
NC(=NCCCCCCN=C(N)/N=C(\N)Nc1ccc(Cl)cc1)/N=C(\N)Nc1ccc(Cl)cc1,AC50,[3],0.618 µM (active)
same,AC50,[19],3.15 µM (active)
same,AC50,[12],2.18 µM (active)
same,AC50,[18],4.71 µM (active)
CC=O,outcome,[3],inactive
same,outcome,[1],inactive
CCc1cccc(CC)c1NC(=O)C(=O)O,outcome,[3],inactive
C/C=C/C(=O)C1=C(C)CCCC1(C)C,outcome,[3],inactive
NS(=O)(=O)O,outcome,[1],inactive
CN(C)c1ccc(C(=C2C=CC(=[N+](C)C)C=C2)c2ccccc2)cc1,AC50,[3],2.97 µM (active) and 3.18 µM (active)
same,AC50,[20],4.03 µM (active) and 2.32 µM (active)
same,AC50,[12],5.94 µM (active) and 1.63 µM (active)
same,AC50,[1],12.5 µM (active)
same,outcome,[1],inactive
CCCCCCCCCCCCCCCCCC[N+](C)(C)Cc1ccccc1,AC50,[3],2.22 µM (active)
same,AC50,[20],314 nM (active)
same,AC50,[12],2.55 µM (active)
CCC(=O)O,outcome,[1],inactive
CCCCCCCCC(C)=O,outcome,[3],inactive
CC(C)(C)c1ccc(O)c(O)c1,AC50,[3],25 µM (active)
same,AC50,[12],16 µM (active)
same,outcome,[12],inactive
O=C1OC2(c3ccccc31)c1cc(I)c(O)c(I)c1Oc1c2cc(I)c(O)c1I,AC50,[3],0.594 µM (active)
same,AC50,[12],1.78 µM (active)
same,AC50,[1],1.24 µM (active)
CC[N+](CC)(CC)Cc1ccccc1,AC50,[20],21500 nM (active)
CCCCCc1ccc(O)cc1,outcome,[12],inactive
CC1=NN(c2ccccc2)C(=O)C1,outcome,[1],inactive
O=C(CCCN1CCC(O)(c2ccc(Cl)cc2)CC1)c1ccc(F)cc1,outcome,[8],inactive
same,outcome,[12],inactive
CC(O)COc1ccccc1 (stereo not given),outcome,[1],inactive
CCCCC=O,outcome,[7],inactive
C=Cc1ccc(O)c(OC)c1,outcome,[1],inactive
